According to the supplement of paper PMC6555819:

tested on: VDR:RXRa (NR concentration 270 nM, RXRa partner concentration 90 nM); test: PBM binding z-score (relative to random genomic background probes); higher = stronger binding; sequences stand for … in GC…GCGATTGACAGCGTAGAATGAAGG
Description: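 Protein-binding microarray (Agilent 4x180K custom design, double-stranded 60-nt probes: 5' GC cap, 34-nt variable region, 24-nt constant primer region; full probe sequence given). Purified or IVT nuclear receptor:RXRα heterodimers (3:1 NR:RXRα, mostly 270:90 nM) or homodimers were incubated for 1 h in PBS with 2% milk and no ligand, then detected with Alexa488 antibodies. Fluorescence from o1-orientation probes (~5 replicates averaged) was converted to z-scores against 500 random hg19 background probes. Variable regions are seed direct-repeat (DR0–DR5) sites, all their single-nucleotide variants and half-site ablations.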

Row | Sequence | PBM binding z-score
1 | AGAATGAGGTTACCAAAGATCAGGGAGACGCTTG | 1.51
2 | GCTGCTAGGTCAGGTAGGTCAGCTAACGGGTACG | 3.35
3 | CGTCCAAGGTCAGAGAGGTCAATGAATGCCGAGT | 7.79
4 | CAGCCTAGGTCGGGGCCAGTATAGGAGGAACGTT | -0.53
5 | TCTGCTAGGTCAGTTGGTCAGCGAACGAGCTGCC | 0.114
6 | GCTGCTAGTTCAGGTTGGTCAGCTAACGGGTACG | 0.0828
7 | CCTGCTAGGTTAATGGTCAGCTAAAGCAGCTCGC | -0.293
8 | ACAGACAGGGGATGAAGGTAACTCAGGCTATCAT | 0.0836
9 | AGTCAAAGTTCACTTGGTAACGTAAGATTCAGCT | 4.07
10 | ATTAGCAGGCCAAGGGTCACTCAAGATTAGTCCG | 2.92
11 | TCTTGTAGAACAGCAGGTTAAGAAAGCTGGCCAA | 0.0158
12 | ACAATGAGGTTATTAAGATCAGGGAATTGCGGTC | 2.56
13 | TAGCCTAGGTAATTGGGCCAGTATAGTACGCATC | -0.627
14 | CCGACTGGGGCAGAAAGGTTACGATACCATCCGG | 1.2
15 | TCTATTAGTTGAAGGACAACCGACGAGTCCGTTT | 1.23
16 | CGTCCAAGGCCATAGGAGGTCAGTGAAGACAGAT | 2.71
17 | CCTCGGAGGCCAACAGGAGGTCAGAGCTGCCAGA | 2.07
18 | CGAACTAGGTCAAGGGCAGTGAATCTCCGCACGC | 1.4
19 | CCTACTGGGCCATCATGTCATTGATATCAACGTT | 0.0429
20 | TCGAGGAGGTTACCAATGGGGCATTCAGCTTTCT | 1.13

Row | Sequence | PBM binding z-score
21 | CCTTACGGGTCACTGACAGGTTATCGCATTTGGA | 3.85
22 | CGTCCAAGGTCAATGCCAGGTCAGTGAAAGCATT | 4.96
23 | CGTCCAAGTTCATAGGAGGTCAGTGAAGACAGAT | 5.91
24 | CTTAGCAGGCCAATCTGGGTCACTCAAGGCTTGA | 0.462
25 | CCGACTGGGGCGGAAAGGTTACCATACCATCCGG | 1.02
26 | CCAACTAGGTCAAGAGGTCAAAGTCCGCTTCCCG | 6.1
27 | AGAATGAGATTATACGTAGATCAGGGAAGAAAGT | -0.367
28 | CCTGCTAGGCCAATGGTCAGCTAAAGCAGCTCGC | -0.792
29 | TCGAGTAGGTTACCAATGGGGCACTCAGCTTTCT | 0.142
30 | TAGCCTAGGTCGGATCGGGCCAGTATACGCTATA | -0.475
31 | TCGTATAGGTAAAGGTGAAAGTCGAACGATATGA | 0.788
32 | GCTCGGAGGGCAAGGTCAGAGCTTTGTCCGTAGA | 1.72
33 | TATACAGGGTCAAAGGCCAGAGTCCGAATGTCGA | 4.8
34 | TCGAGTAGGTTACCAATGGGGCATTGAGCTTTCT | -0.0858
35 | GGAACGAGGGCAAAGTCGATAGCATCTGTCGACG | 0.524
36 | CCTACTAGGCCAAAGGTCATTGATTCCAATGCTC | 5.12
37 | TTACCAAGGTGAAGGTCGCTGATCCCTCTGTAGA | 0.493
38 | CCGACTGGGGCAAAGGTTACCATACTCAGTACGA | 1.68
39 | ATCTCTCGGTAAAGTTCAGTGAAAGATCGATAGA | 1.1
40 | GCGACTGGGTCATCAGCAGGTTACCATAACTTAA | 2.27
